According to PubChem BioAssay AID1159580 (chemical genetic matrix, 2015):
The campaign covered roughly 5,500 compounds. About 2,000 (36%) were called active. About 18% were inconclusive and are not listed. This is one part of the list. A number with no mark means an inactive call. No stated cut-off is given here; in the data, active means normalized growth mostly below about 0.91 (no sharp cut-off); inconclusive means no clear call, values can overlap the other calls; inactive means mostly above about 0.92.

Experiment: chemical genetic growth profiling, strain panel (AID 1159580);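 further: tested at 20 µM; growth read once vehicle control cultures reached saturation at 30 °C; 1 = growth at the plate median or of vehicle wells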
Conditions: growth OD

Compound: C[C@]12CCC3c4ccc(O)cc4CCC3C1CC[C@@H]2O (stereo not given in full)
- normalized growth (S. cerevisiae deletion strains, locus YJR066W, strain TOR1, stronger effect = lower value): 0.902
- normalized growth (S. cerevisiae deletion strains, locus YJR075W, strain HOC1, stronger effect = lower value): 1.02
- normalized growth (S. cerevisiae deletion strains, locus YKL009W, strain mrt4, stronger effect = lower value): 0.892
- normalized growth (S. cerevisiae deletion strains, locus YKL068W, stronger effect = lower value): 1.02
- normalized growth (S. cerevisiae deletion strains, locus YKL085W, strain MDH1 (second series), stronger effect = lower value): 1.04
- normalized growth (S. cerevisiae deletion strains, locus YKL085W, strain MDH1, stronger effect = lower value): 1.04
- normalized growth (S. cerevisiae deletion strains, locus YKL160W, strain elf1, stronger effect = lower value): 0.988
- normalized growth (S. cerevisiae deletion strains, locus YKL190W, strain CNB1, stronger effect = lower value): 1.03
- normalized growth (S. cerevisiae deletion strains, locus YKR001C, strain vps1, stronger effect = lower value): 0.915
- normalized growth (S. cerevisiae deletion strains, locus YKR026C, strain gcn3, stronger effect = lower value): 1.03
- normalized growth (S. cerevisiae deletion strains, locus YKR091W, strain srl3, stronger effect = lower value): 1.02
- normalized growth (S. cerevisiae deletion strains, locus YLL001W, strain dnm1, stronger effect = lower value): 1.02
- normalized growth (S. cerevisiae deletion strains, locus YLL026W, stronger effect = lower value): 0.982
- normalized growth (S. cerevisiae deletion strains, locus YLL041C, strain sdh2, stronger effect = lower value): 1.02
- normalized growth (S. cerevisiae deletion strains, locus YLR027C, strain aat2, stronger effect = lower value): 0.973
- normalized growth (S. cerevisiae deletion strains, locus YLR039C, strain RIC1, stronger effect = lower value): 0.866
- normalized growth (S. cerevisiae deletion strains, locus YLR058C, strain SHM2, stronger effect = lower value): 1
- normalized growth (S. cerevisiae deletion strains, locus YLR102C, strain apc9, stronger effect = lower value): 1.01
- normalized growth (S. cerevisiae deletion strains, locus YLR113W, strain HOG1, stronger effect = lower value): 0.983
- normalized growth (S. cerevisiae deletion strains, locus YLR221C, strain rsa3, stronger effect = lower value): 0.977
- normalized growth (S. cerevisiae deletion strains, locus YLR258W, strain gsy2, stronger effect = lower value): 0.96
- normalized growth (S. cerevisiae deletion strains, locus YLR262C, strain YPT6 (second series), stronger effect = lower value): 0.738 (active)
- normalized growth (S. cerevisiae deletion strains, locus YLR262C, strain YPT6, stronger effect = lower value): 0.819
- normalized growth (S. cerevisiae deletion strains, locus YLR268W, strain sec22, stronger effect = lower value): 0.936
- normalized growth (S. cerevisiae deletion strains, locus YLR320W, strain mms22, stronger effect = lower value): 0.892
- normalized growth (S. cerevisiae deletion strains, locus YLR330W, strain CHS5, stronger effect = lower value): 1
- normalized growth (S. cerevisiae deletion strains, locus YLR342W, strain FKS1 (second series), stronger effect = lower value): 0.868
- normalized growth (S. cerevisiae deletion strains, locus YLR342W, strain FKS1, stronger effect = lower value): 1
- normalized growth (S. cerevisiae deletion strains, locus YLR357W, strain rsc2, stronger effect = lower value): 1.03
- normalized growth (S. cerevisiae deletion strains, locus YLR370C, strain arc18, stronger effect = lower value): 1
- normalized growth (S. cerevisiae deletion strains, locus YLR371W, strain rom2, stronger effect = lower value): 1.02
- normalized growth (S. cerevisiae deletion strains, locus YLR384C, strain iki3, stronger effect = lower value): 1.02
- normalized growth (S. cerevisiae deletion strains, locus YLR418C, strain cdc73, stronger effect = lower value): 0.896
- normalized growth (S. cerevisiae deletion strains, locus YML016C, strain PPZ1, stronger effect = lower value): 1.01
- normalized growth (S. cerevisiae deletion strains, locus YML032C, strain rad52, stronger effect = lower value): 0.977
- normalized growth (S. cerevisiae deletion strains, locus YML120C, strain ndi1, stronger effect = lower value): 0.996
- normalized growth (S. cerevisiae deletion strains, locus YML124C, strain tub3, stronger effect = lower value): 1.01
- normalized growth (S. cerevisiae deletion strains, locus YMR058W, strain fet3, stronger effect = lower value): 0.917
- normalized growth (S. cerevisiae deletion strains, locus YMR078C, strain ctf18, stronger effect = lower value): 0.985
- normalized growth (S. cerevisiae deletion strains, locus YMR125W, strain sto1, stronger effect = lower value): 1.1
- normalized growth (S. cerevisiae deletion strains, locus YMR129W, stronger effect = lower value): 1.02
- normalized growth (S. cerevisiae deletion strains, locus YMR205C, strain PFK2, stronger effect = lower value): 1.01
- normalized growth (S. cerevisiae deletion strains, locus YMR223W, strain ubp8, stronger effect = lower value): 0.974
- normalized growth (S. cerevisiae deletion strains, locus YMR231W, strain pep5, stronger effect = lower value): 1.01
- normalized growth (S. cerevisiae deletion strains, locus YMR263W, strain SAP30, stronger effect = lower value): 0.98
- normalized growth (S. cerevisiae deletion strains, locus YMR307W, strain GAS1, stronger effect = lower value): 0.929
- normalized growth (S. cerevisiae deletion strains, locus YNL067W, strain RPL9B, stronger effect = lower value): 0.978
- normalized growth (S. cerevisiae deletion strains, locus YNL071W, strain lat1, stronger effect = lower value): 0.958
- normalized growth (S. cerevisiae deletion strains, locus YNL153C, strain GIM3, stronger effect = lower value): 0.955
- normalized growth (S. cerevisiae deletion strains, locus YNL183C, strain NPR1, stronger effect = lower value): 0.912
- normalized growth (S. cerevisiae deletion strains, locus YNL209W, strain ssb2, stronger effect = lower value): 1.01
- normalized growth (S. cerevisiae deletion strains, locus YNL233W, strain BNI4, stronger effect = lower value): 0.997
- normalized growth (S. cerevisiae deletion strains, locus YNL248C, strain rpa49, stronger effect = lower value): 0.993
- normalized growth (S. cerevisiae deletion strains, locus YNL250W, strain rad50, stronger effect = lower value): 0.955
- normalized growth (S. cerevisiae deletion strains, locus YNL271C, strain bni1, stronger effect = lower value): 0.977
- normalized growth (S. cerevisiae deletion strains, locus YNL298W, strain CLA4, stronger effect = lower value): 0.897 (active)
- normalized growth (S. cerevisiae deletion strains, locus YNL307C, strain MCK1, stronger effect = lower value): 0.987
- normalized growth (S. cerevisiae deletion strains, locus YNL322C, strain KRE1 (second series), stronger effect = lower value): 1.03
- normalized growth (S. cerevisiae deletion strains, locus YNR049C, strain mso1, stronger effect = lower value): 1.02
- normalized growth (S. cerevisiae deletion strains, locus YNR052C, strain pop2, stronger effect = lower value): 0.928
- normalized growth (S. cerevisiae deletion strains, locus YOL006C, strain TOP1, stronger effect = lower value): 0.744
- normalized growth (S. cerevisiae deletion strains, locus YOL012C, strain htz1): 1.8
- normalized growth (S. cerevisiae deletion strains, locus YOL147C, strain pex11, stronger effect = lower value): 1
- normalized growth (S. cerevisiae deletion strains, locus YOR001W, strain rrp6, stronger effect = lower value): 0.948
- normalized growth (S. cerevisiae deletion strains, locus YOR061W, strain CKA2, stronger effect = lower value): 0.984
- normalized growth (S. cerevisiae deletion strains, locus YOR069W, strain VPS5, stronger effect = lower value): 1
- normalized growth (S. cerevisiae deletion strains, locus YOR070C, strain gyp1, stronger effect = lower value): 0.974
- normalized growth (S. cerevisiae deletion strains, locus YOR080W, strain dia2, stronger effect = lower value): 0.996
- normalized growth (S. cerevisiae deletion strains, locus YOR083W, strain WHI5, stronger effect = lower value): 0.96
- normalized growth (S. cerevisiae deletion strains, locus YOR106W, strain vam3, stronger effect = lower value): 0.934
- normalized growth (S. cerevisiae deletion strains, locus YOR136W, strain idh2, stronger effect = lower value): 0.978
- normalized growth (S. cerevisiae deletion strains, locus YOR144C, strain elg1, stronger effect = lower value): 0.974
- normalized growth (S. cerevisiae deletion strains, locus YOR184W, strain ser1, stronger effect = lower value): 0.857 (active)
- normalized growth (S. cerevisiae deletion strains, locus YOR231W, strain MKK1, stronger effect = lower value): 0.928
- normalized growth (S. cerevisiae deletion strains, locus YOR265W, strain rbl2, stronger effect = lower value): 0.986
- normalized growth (S. cerevisiae deletion strains, locus YOR270C, strain vph1, stronger effect = lower value): 0.797
- normalized growth (S. cerevisiae deletion strains, locus YOR290C, strain snf2, stronger effect = lower value): 0.906
- normalized growth (S. cerevisiae deletion strains, locus YOR316C, strain cot1, stronger effect = lower value): 1
- normalized growth (S. cerevisiae deletion strains, locus YPL051W, strain arl3, stronger effect = lower value): 0.953
- normalized growth (S. cerevisiae deletion strains, locus YPL055C, strain LGE1, stronger effect = lower value): 0.907
- normalized growth (S. cerevisiae deletion strains, locus YPL078C, strain atp4, stronger effect = lower value): 0.963
- normalized growth (S. cerevisiae deletion strains, locus YPL106C, strain sse1, stronger effect = lower value): 1.08
- normalized growth (S. cerevisiae deletion strains, locus YPL240C, strain hsp82, stronger effect = lower value): 0.999
- normalized growth (S. cerevisiae deletion strains, locus YPL256C, strain CLN2, stronger effect = lower value): 0.99
- normalized growth (S. cerevisiae deletion strains, locus YPR119W, strain clb2, stronger effect = lower value): 1.03
- normalized growth (S. cerevisiae deletion strains, locus YPR141C, strain kar3, stronger effect = lower value): 1.03
- normalized growth (S. cerevisiae deletion strains, locus YPR163C, strain tif3, stronger effect = lower value): 0.963
- normalized growth (S. cerevisiae deletion strains, locus YPR167C, strain met16, stronger effect = lower value): 0.985
- normalized growth (S. cerevisiae deletion strains, strain wtn01, stronger effect = lower value): 0.92
- normalized growth (S. cerevisiae strains, strain wild type, stronger effect = lower value): 1
